Values joined by “and” are separate entries in the source; they are usually repeats but may differ in a detail not shown here. Equal entries are not always repeated. Records with an inconclusive call do not appear. Some compounds were tested as several samples or in several runs, with calls that do not always agree. Active and inactive are the calls of the source. The calls were made as follows, unless noted: active = hit-call score of the fitted dose curve at least 0.9, where 1 is the maximum; inactive = score below 0.9.
Tests used:
[1] = ATG_NRF2_ARE_CIS: Attagene CIS-FACTORIAL HepG2 Assay for human Nuclear Factor Erythroid 2 Related Factor 2 (NFR2) response to Antioxidant Response Elements (ARE) (AID 2282992); conditions: HepG2 Attagene ARE/NRF2 reporter, transcription factor activity; actives raise or lower the signal;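 as to AC50: reporter mRNA level measured by RT-PCR and capillary electrophoresis fluorescence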
Method in brief: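 Multiplexed reporter mRNA profiling in HepG2 after a 24 h chemical exposure. Curves fitted in both directions relative to DMSO negative control.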

[2] = ATG_Oct_MLP_CIS: Attagene CIS-FACTORIAL HepG2 Assay for human Octamer-Binding Transcription Factor (Oct) (AID 2282993); conditions: HepG2 Attagene cis-factorial Oct reporter, mRNA; actives raise or lower the signal
Method in brief: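 After 24 h compound exposure, transfected HepG2 cells were lysed for total RNA; reporter-specific cDNA was PCR-amplified, fluorescently labelled and sized by capillary electrophoresis. Bidirectional curve fitting used DMSO as baseline.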

[3] = biological target: Cellular tumor antigen p53 (Homo sapiens) (UniProt P04637); experiment: ATG_p53_CIS: Attagene CIS-FACTORIAL HepG2 Assay for human p53 Transcription Factor (AID 2282994); conditions: HepG2 p53 cis-element reporter, Attagene mRNA; actives raise or lower the signal
Cellular tumor antigen p53 (Homo sapiens), sequence (P04637 whole entry, looked up): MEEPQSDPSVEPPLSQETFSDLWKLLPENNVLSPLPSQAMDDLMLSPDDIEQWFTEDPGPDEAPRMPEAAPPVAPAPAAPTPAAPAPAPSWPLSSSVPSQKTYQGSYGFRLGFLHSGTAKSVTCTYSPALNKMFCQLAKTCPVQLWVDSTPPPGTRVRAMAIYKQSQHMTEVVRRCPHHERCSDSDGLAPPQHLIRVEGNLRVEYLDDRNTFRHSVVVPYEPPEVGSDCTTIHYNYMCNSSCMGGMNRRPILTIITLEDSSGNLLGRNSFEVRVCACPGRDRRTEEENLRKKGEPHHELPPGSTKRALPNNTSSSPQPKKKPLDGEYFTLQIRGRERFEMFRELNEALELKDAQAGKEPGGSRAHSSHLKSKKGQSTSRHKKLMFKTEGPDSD
Method in brief: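 Multiplexed reporter mRNA assay in human HepG2 liver cells; cis-regulated units report endogenous factor activity. Values come from bidirectional curve fitting against DMSO negative control after 24 h treatment.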

[4] = BSK_3C_TissueFactor: BioMAP Diversity Plus: 3C Assay for Tissue Factor Biomarker Activity (AID 2282997); conditions: BioMAP 3C HUVEC, tissue factor biomarker readout; actives raise or lower the signal
Method in brief: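 Primary human umbilical vein endothelial cells in the 3C system were exposed to test chemical for 24 h, then Tissue Factor measured by ELISA. Activity was fitted bidirectionally against DMSO as negative control and baseline.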

[5] = BSK_4H_Eotaxin3: BioMAP Diversity Plus: 4H Assay for Eotaxin 3 Biomarker Activity (AID 2283000); conditions: primary human endothelial cells (HUVEC); actives raise or lower the signal
Method in brief: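 HUVEC, 24 h post-dose, ELISA for Eotaxin-3/CCL26. Gain or loss of signal fitted bidirectionally vs DMSO baseline.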

[6] = biological target: human Peroxisome Proliferator-activated Receptor alpha (PPARa), PPARA (gene 5465) (UniProt Q07869); experiment: ATG_PPARa_TRANS: Attagene TRANS-FACTORIAL HepG2 Assay for human Peroxisome Proliferator-activated Receptor alpha (PPARa) (AID 2283001; active = hit-call score of the fitted dose curve at least 0.9, where 1 is the maximum;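 as to AC50: potency for gain of reporter signal over DMSO so agonist or activator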)
human Peroxisome Proliferator-activated Receptor alpha (PPARa), PPARA (gene 5465), sequence (Q07869 whole entry, looked up, the tested form may be a part): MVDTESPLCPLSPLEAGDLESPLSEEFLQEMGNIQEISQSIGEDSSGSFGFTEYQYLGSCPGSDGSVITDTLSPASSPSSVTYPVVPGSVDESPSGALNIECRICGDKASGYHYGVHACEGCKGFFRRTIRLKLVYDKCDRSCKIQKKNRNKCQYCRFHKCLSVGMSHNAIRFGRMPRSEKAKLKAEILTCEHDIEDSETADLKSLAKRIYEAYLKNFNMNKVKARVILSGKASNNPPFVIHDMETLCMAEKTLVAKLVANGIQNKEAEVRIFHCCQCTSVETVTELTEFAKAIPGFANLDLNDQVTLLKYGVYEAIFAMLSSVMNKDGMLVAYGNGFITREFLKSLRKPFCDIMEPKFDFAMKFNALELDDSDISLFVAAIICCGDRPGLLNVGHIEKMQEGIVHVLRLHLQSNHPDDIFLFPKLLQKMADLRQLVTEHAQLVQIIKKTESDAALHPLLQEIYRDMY
Method in brief: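 HepG2 cells transiently transfected with multiplexed GAL4-UAS reporters driven by exogenous chimeric NR-Gal4 proteins; reporter mRNA measured after 24 h dosing. Read-out by RT-PCR, 6-FAM labelling, HpaI digestion and capillary electrophoresis; gain of signal versus DMSO.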

[7] = read-out: Intercellular Adhesion Molecule 1 (ICAM1), ICAM1 (gene 3383); experiment: BSK_3C_ICAM1: BioMAP Diversity Plus: 3C Assay for Intercellular Adhesion Molecule 1 (ICAM1) Biomarker Activity (AID 2283003); conditions: primary human endothelial cells (HUVEC); actives raise or lower the signal
Method in brief: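 HUVEC primary cells stimulated under 3C conditions; ICAM1 measured by ELISA 24 h after compound dosing. Curves fitted bidirectionally against the DMSO baseline. Overt cytotoxicity checked by SRB staining of parallel cultures.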

[8] = BSK_3C_Proliferation: Cell Proliferation Assessment in the BioMAP Diversity Plus: 3C Assay (AID 2283006); conditions: primary human endothelial cells (HUVEC);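 as to AC50: potency may reflect either rise or fall in cell number versus DMSO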
Method in brief: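 Subconfluent HUVEC (3C system) cultured with chemical; relative cell number read at 48 h by sulforhodamine B total-protein staining (0.1% SRB after 10% TCA fixation, 560 nm). Bidirectional fit relative to DMSO.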

[9] = biological target: Peroxisome proliferator-activated receptor gamma (Homo sapiens) (UniProt P37231); experiment: ATG_PPARg_TRANS: Attagene TRANS-FACTORIAL HepG2 Assay for human Peroxisome Proliferator-activated Receptor-gamma (PPARg) (AID 2283007; active = hit-call score of the fitted dose curve at least 0.9, where 1 is the maximum)
Peroxisome proliferator-activated receptor gamma (Homo sapiens), sequence (P37231 whole entry, looked up, the tested form may be a part): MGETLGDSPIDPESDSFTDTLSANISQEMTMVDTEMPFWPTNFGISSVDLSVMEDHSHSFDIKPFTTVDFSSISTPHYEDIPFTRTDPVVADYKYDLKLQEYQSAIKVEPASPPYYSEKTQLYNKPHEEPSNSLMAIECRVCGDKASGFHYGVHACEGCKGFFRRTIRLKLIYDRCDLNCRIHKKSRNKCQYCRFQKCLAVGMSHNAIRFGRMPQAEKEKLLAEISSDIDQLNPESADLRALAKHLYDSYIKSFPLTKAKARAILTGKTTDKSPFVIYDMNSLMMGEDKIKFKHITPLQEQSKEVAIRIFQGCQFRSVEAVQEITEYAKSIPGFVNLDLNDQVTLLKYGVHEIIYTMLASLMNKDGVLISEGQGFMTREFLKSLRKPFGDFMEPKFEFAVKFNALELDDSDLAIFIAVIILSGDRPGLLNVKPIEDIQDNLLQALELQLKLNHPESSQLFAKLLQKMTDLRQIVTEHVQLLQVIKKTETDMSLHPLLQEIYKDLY
Method in brief: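 Transient transfection of HepG2 with GAL4-UAS-driven reporter units; chemical dosing 24 h; total RNA → oligo(dT) RT → PCR with reporter primers → 6-FAM primer extension → HpaI digest 2 h 37 C → capillary electrophoresis. Positive direction vs DMSO.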

[10] = biological target: Nuclear receptor subfamily 1 group I member 2 (Homo sapiens) (UniProt O75469); experiment: ATG_PXR_TRANS: Attagene TRANS-FACTORIAL HepG2 Assay for human Pregnane X Receptor (PXR) (AID 2283008; active = hit-call score of the fitted dose curve at least 0.9, where 1 is the maximum)
Nuclear receptor subfamily 1 group I member 2 (Homo sapiens), sequence (O75469 whole entry, looked up, the tested form may be a part): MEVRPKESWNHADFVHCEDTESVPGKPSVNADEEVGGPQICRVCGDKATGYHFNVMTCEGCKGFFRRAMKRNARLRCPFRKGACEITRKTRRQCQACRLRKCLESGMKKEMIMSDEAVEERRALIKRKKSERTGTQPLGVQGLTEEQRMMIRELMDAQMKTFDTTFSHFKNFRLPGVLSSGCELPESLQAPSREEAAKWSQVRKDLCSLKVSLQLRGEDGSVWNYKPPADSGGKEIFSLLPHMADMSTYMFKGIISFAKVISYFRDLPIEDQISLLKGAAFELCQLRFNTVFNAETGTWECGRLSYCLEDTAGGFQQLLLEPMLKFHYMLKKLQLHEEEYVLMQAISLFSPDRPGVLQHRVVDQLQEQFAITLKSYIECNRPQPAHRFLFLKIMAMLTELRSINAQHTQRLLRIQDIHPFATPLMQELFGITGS
Method in brief: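 Measures mRNA induction of a GAL4-UAS-driven reporter in human HepG2 cells transiently expressing PXR fused to Gal4, following 24 h treatment. DMSO served as negative control and baseline.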

[11] = biological target: human RAR-related Orphan Receptor beta (RORb), RORB (gene 6096) (UniProt Q92753); experiment: ATG_RORb_TRANS: Attagene TRANS-FACTORIAL HepG2 Assay for human RAR-related Orphan Receptor beta (RORb) (AID 2283010; active = hit-call score of the fitted dose curve at least 0.9, where 1 is the maximum)
human RAR-related Orphan Receptor beta (RORb), RORB (gene 6096), sequence (Q92753 whole entry, looked up, the tested form may be a part): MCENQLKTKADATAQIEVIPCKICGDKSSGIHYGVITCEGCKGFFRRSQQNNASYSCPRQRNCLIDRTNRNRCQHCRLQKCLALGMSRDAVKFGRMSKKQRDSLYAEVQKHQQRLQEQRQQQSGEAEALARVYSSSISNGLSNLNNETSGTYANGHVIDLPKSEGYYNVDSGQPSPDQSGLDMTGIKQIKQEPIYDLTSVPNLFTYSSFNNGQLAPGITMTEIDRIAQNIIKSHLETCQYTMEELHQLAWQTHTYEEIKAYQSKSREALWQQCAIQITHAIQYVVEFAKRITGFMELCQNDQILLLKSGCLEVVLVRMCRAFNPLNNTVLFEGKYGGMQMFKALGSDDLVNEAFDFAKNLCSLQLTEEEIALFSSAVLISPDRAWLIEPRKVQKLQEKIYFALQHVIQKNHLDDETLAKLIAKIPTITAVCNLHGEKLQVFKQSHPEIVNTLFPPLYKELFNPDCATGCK
Method in brief: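 HepG2 cells transiently transfected with GAL4-UAS reporter units expressing chimeric NR-Gal4 protein; reporter mRNA measured 24 h after dosing by RT-PCR, 6-FAM labelling and capillary electrophoresis. Gain-of-signal fitted relative to DMSO baseline.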

[12] = biological target: human RAR-related Orphan Receptor gamma (RORg), RORC (gene 6097) (UniProt P51449); experiment: ATG_RORg_TRANS: Attagene TRANS-FACTORIAL HepG2 Assay for human RAR-related Orphan Receptor gamma (RORg) (AID 2283011; active = hit-call score of the fitted dose curve at least 0.9, where 1 is the maximum)
human RAR-related Orphan Receptor gamma (RORg), RORC (gene 6097), sequence (P51449 whole entry, looked up, the tested form may be a part): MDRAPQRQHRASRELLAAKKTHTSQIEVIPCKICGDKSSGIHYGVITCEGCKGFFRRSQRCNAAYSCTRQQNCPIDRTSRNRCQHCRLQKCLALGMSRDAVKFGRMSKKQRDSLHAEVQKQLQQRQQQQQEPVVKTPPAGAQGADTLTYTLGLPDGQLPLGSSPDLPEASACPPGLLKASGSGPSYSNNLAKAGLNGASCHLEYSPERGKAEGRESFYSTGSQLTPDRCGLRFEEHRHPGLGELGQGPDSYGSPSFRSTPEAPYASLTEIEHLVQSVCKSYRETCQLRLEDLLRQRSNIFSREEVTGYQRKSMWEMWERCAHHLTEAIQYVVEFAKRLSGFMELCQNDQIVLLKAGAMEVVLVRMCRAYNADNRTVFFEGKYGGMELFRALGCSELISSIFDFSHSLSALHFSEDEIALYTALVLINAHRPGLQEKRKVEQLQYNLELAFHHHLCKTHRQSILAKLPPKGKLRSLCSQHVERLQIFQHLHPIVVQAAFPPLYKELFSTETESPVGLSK
Method in brief: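 Readout: reporter transcript induction (RT-PCR, fluorescent primer extension, capillary electrophoresis) after 24 h compound exposure of transiently transfected HepG2 cells carrying a RORg-Gal4 chimera and GAL4-UAS reporters; DMSO served as baseline, with increasing signal fitted.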

[13] = biological target: Retinoic acid receptor RXR-alpha (Homo sapiens) (UniProt P19793); experiment: ATG_RXRa_TRANS: Attagene TRANS-FACTORIAL HepG2 Assay for human Retinoid X Receptor alpha (RXRa) (AID 2283012; active = hit-call score of the fitted dose curve at least 0.9, where 1 is the maximum)
Retinoic acid receptor RXR-alpha (Homo sapiens), sequence (P19793 whole entry, looked up, the tested form may be a part): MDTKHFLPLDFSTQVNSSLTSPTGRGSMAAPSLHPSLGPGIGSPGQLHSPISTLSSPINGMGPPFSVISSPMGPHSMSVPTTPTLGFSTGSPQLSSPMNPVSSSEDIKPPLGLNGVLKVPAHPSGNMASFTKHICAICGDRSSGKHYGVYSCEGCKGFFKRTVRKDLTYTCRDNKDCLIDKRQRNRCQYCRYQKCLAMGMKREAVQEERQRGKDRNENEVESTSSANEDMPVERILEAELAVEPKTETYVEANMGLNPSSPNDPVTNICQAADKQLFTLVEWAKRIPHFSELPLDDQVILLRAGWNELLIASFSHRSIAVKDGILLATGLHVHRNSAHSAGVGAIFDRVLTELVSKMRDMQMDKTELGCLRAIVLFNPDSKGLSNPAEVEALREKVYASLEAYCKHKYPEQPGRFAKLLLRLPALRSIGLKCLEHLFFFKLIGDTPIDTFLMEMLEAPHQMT
Method in brief: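 HepG2 cells transiently transfected with GAL4-UAS reporter units and chimeric RXRa-Gal4 protein, treated 24 h. Reporter mRNA measured by RT-PCR, fluorescent labelling, HpaI digestion and capillary electrophoresis. Induction fitted against DMSO.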

[14] = biological target: human Retinoid X Receptor beta (RXRb), RXRB (gene 6257) (UniProt P28702); experiment: ATG_RXRb_TRANS: Attagene TRANS-FACTORIAL HepG2 Assay for human Retinoid X Receptor beta (RXRb) (AID 2283013; active = hit-call score of the fitted dose curve at least 0.9, where 1 is the maximum)
human Retinoid X Receptor beta (RXRb), RXRB (gene 6257), sequence (P28702 whole entry, looked up, the tested form may be a part): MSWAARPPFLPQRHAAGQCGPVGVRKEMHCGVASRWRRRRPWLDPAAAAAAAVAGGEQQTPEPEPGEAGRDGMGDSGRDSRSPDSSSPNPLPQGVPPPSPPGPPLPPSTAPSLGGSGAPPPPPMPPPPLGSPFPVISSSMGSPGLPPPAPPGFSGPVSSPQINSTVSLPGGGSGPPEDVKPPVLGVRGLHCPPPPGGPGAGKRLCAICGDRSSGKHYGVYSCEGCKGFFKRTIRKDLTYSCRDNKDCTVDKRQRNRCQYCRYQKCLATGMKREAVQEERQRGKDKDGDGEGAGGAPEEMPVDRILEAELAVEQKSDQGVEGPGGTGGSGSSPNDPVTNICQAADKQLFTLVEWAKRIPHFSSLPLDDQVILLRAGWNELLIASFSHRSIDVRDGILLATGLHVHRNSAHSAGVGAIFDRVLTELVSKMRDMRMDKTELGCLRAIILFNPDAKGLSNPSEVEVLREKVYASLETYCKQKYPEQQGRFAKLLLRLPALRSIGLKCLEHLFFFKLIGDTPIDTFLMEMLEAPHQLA
Method in brief: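 HepG2 cells were transiently transfected with multiplexed GAL4-UAS reporters and a chimeric RXRb-Gal4 construct, then exposed for 24 h. Reporter mRNA was quantified by RT-PCR, FAM labeling, HpaI digestion and capillary electrophoresis; gain of signal was scored against DMSO.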

[15] = BSK_3C_uPAR: BioMAP Diversity Plus: 3C Assay for Urokinase-type plasminogen activator receptor (uPAR) Biomarker Activity (AID 2282998); conditions: BioMAP 3C HUVEC, uPAR biomarker ELISA; actives raise or lower the signal
Method in brief: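 Values derive from bidirectional curve fitting relative to DMSO, which served as baseline of activity. uPAR was measured by ELISA in human umbilical vein endothelial primary cultures 24 h after compound addition.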

[16] = biological target: human Peroxisome Proliferator-activated Receptor delta (PPARd), PPARD (gene 5467) (UniProt Q03181); experiment: ATG_PPARd_TRANS: Attagene TRANS-FACTORIAL HepG2 Assay for human Peroxisome Proliferator-activated Receptor delta (PPARd) (AID 2283002; active = hit-call score of the fitted dose curve at least 0.9, where 1 is the maximum)
human Peroxisome Proliferator-activated Receptor delta (PPARd), PPARD (gene 5467), sequence (Q03181 whole entry, looked up, the tested form may be a part): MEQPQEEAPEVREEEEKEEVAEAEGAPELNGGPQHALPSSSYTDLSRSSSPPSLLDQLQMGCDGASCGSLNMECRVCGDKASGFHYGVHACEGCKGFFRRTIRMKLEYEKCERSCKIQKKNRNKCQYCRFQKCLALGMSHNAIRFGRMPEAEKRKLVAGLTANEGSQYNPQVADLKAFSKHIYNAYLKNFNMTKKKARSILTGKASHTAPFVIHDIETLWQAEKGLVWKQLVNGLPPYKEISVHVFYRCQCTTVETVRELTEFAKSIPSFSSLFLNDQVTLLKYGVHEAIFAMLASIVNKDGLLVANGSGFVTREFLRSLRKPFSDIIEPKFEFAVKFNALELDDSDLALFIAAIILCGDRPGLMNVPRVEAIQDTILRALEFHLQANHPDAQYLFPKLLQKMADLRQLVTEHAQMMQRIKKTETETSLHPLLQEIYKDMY
Method in brief: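 HepG2 cells transiently transfected with GAL4-UAS multiplexed reporter units driven by exogenous chimeric NR-GAL4 proteins; 24 h compound exposure. Reporter mRNA measured by RT-PCR, 6-FAM primer extension, HpaI digestion and capillary electrophoresis; gain of signal fitted relative to DMSO.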

[17] = biological target: human Retinoic Acid Receptor gamma (RARg), RARG (gene 5916) (UniProt P13631); experiment: ATG_RARg_TRANS: Attagene TRANS-FACTORIAL HepG2 Assay for human Retinoic Acid Receptor gamma (RARg) (AID 2283009; active = hit-call score of the fitted dose curve at least 0.9, where 1 is the maximum)
human Retinoic Acid Receptor gamma (RARg), RARG (gene 5916), sequence (P13631 whole entry, looked up, the tested form may be a part): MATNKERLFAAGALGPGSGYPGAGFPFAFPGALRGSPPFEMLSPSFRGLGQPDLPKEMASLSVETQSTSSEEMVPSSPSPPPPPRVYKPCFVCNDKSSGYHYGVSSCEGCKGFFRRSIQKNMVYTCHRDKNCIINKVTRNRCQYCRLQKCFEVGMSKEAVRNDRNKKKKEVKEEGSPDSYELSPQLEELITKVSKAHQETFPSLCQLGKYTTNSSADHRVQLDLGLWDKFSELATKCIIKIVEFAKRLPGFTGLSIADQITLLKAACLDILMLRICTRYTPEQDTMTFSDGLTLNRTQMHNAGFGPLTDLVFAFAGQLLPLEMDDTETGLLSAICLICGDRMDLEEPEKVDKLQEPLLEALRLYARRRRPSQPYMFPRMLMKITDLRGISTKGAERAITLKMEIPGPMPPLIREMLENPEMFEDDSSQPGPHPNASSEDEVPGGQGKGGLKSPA
Method in brief: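 HepG2 transiently transfected with GAL4-UAS reporter units and chimeric NR-Gal4 constructs; 24 h compound exposure. Reporter mRNA quantified by RT-PCR, FAM labeling, HpaI digestion and capillary electrophoresis; gain-of-signal versus DMSO.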

[18] = BSK_3C_VCAM1: BioMAP Diversity Plus: 3C Assay for Vascular cell adhesion molecule 1 (VCAM1) Biomarker Activity (AID 2282999); conditions: BioMAP 3C HUVEC, VCAM1 ELISA, cytokine-stimulated; actives raise or lower the signal
Method in brief: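 Human umbilical vein endothelial cells (3C system), biomarker read by ELISA 24 h after dosing; bidirectional fit against DMSO baseline. Cytotoxicity tracked by SRB total-protein staining in parallel cultures at biomarker time.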

[19] = biological target: human Retinoic Acid Receptor beta (RARb), RARB (gene 5915) (UniProt P10826); experiment: ATG_RARb_TRANS: Attagene TRANS-FACTORIAL HepG2 Assay for human Retinoic Acid Receptor beta (AID 2283004; active = hit-call score of the fitted dose curve at least 0.9, where 1 is the maximum)
Method in brief: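 HepG2 cells transiently transfected with multiplexed GAL4-UAS reporter units expressing chimeric NR–Gal4 fusions; 24 h compound exposure. Reporter mRNA quantified by RT-PCR, 6-FAM labelling, HpaI digestion and capillary electrophoresis; gain-of-signal fitted against DMSO baseline.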

Measured: AC50

CCC(C)(C#N)N=NC(C)(C#N)CC (stereo not given)
not listed: [15] | [16] | [17] | [18] | [19]
inactive: all other assays above

O=C(CCl)NCO
active: [1] 65.2 µM
not listed: [6] | [9] | [13] | [14] | [18] | [19]
inactive: all other assays above

CCOP(=O)(OCC)OC(=CCl)c1ccc(Cl)cc1Cl
inactive: [2] | [3] | [18] | [16] | [7] | [19]
active: [1] 7.84 µM | [4] 20 µM | [15] 31.5 µM | [5] 30.9 µM | [8] 28.9 µM | [9] 27.4 µM | [10] 620 nM

O=c1oc2ccccc2c(O)c1C(CC(O)c1ccc(-c2ccc(Br)cc2)cc1)c1ccccc1 (stereo not given)
inactive: [1] | [2] | [6] | [11] | [13]
active: [1] 7.57 µM | [2] 40.9 µM | [3] 53.2 µM and 21.3 µM | [4] 12.7 µM | [18] 21.6 µM | [6] 25.3 µM | [7] 27.2 µM | [8] 6.58 µM | [9] 3.95 µM and 676 nM | [10] 5.19 µM and 7.74 µM
